Source: PubChem BioAssay (National Center for Advancing Translational Sciences (NCATS))
Marburg entry inh – Marburg virus entry inhibition | 300,000 compounds, 1.8% hits | Potency, µM (top dose mostly 37.8 µM), hits mostly inhibitors | Marburg virus pseudotyped entry inhibition, cell reporter | AID 540276; calls by dose curve; tested in HEK293 cells
CHX counter-1 – counter-screen for Shiga toxin inhibitors: cycloheximide protein synthesis inhibition | 300,000 compounds, 12% hits | cell reporter, cycloheximide protein synthesis inhibition counterscreen | max response, %; in the data active means max response mostly above about 13%, no sharp cut-off; inactive means mostly below about 14%; further: read at 38.3 µM for the half of the compounds with a filed dose
Lassa entry inh – inhibitors of Lassa virus binding or cell entry | AID 540256 | Lassa virus pseudotype entry inhibition, cell reporter | 300,000 compounds, 1.2% hits | Potency, µM (series often up to 37.9 µM), usual class: inhibitors; calls by dose curve; tested in HEK293 cells; further: nearly all actives have a fitted effect of over 50% in size
VACV mCherry inh – vaccinia inhibition (mCherry reporter); Vaccinia virus mCherry reporter infection, fluorescence; Potency, µM (series often up to 36.5 µM), usual class: inhibitors; 310,000 compounds, 0.63% hits; AID 720579; calls by dose curve; tested in A549 cells; further: nearly all actives have a fitted effect of over 35% in size
Vaccinia Venus – inhibitors of vaccinia virus (Venus reporter). AID 720580. 330,000 compounds, 0.46% hits. Vaccinia virus Venus reporter expression, fluorescence. Potency, µM (titrated, usually from 36.5 µM), most hits filed as inhibitors; calls by dose curve; tested in A549 cells; further: nearly all actives have a fitted effect of over 30% in size
Shiga toxin inh – inhibitors of Shiga toxin in Vero cells; Vero cells, Shiga toxin protein synthesis inhibition reporter; AID 2315; inhibition, % at 38.7 µM; 290,000 compounds, 9.2% hits; in the data active means inhibition mostly above about 28%, no sharp cut-off; inactive means mostly below about 43%
CHX counter-2 – affects protein synthesis reporter in cycloheximide counter-screen. Cycloheximide counterscreen, protein synthesis reporter, Shiga toxin assay. shares compounds with Shiga toxin inh. 510 compounds, 3% hits. Potency, µM (series often up to 38.3 µM), most hits filed as activators. AID 2318; calls by dose curve
A number is an active result; - = inactive; ? = inconclusive; . = no result given; [ ] = dose if it differs, or a comment. The full list was thinned out, with hits kept by preference.

SMILES | Marburg entry inh | CHX counter-1 | Lassa entry inh | VACV mCherry inh | Vaccinia Venus | Shiga toxin inh | others
Cc1ccc(CSCC(=O)Nc2cc(S(=O)(=O)N3CCOCC3)ccc2OC(C)C)cc1 | ? | . | ? | - | - | .
CCOCCCNC(=O)C(NC(=O)c1ccc2c(c1)OCO2)c1ccc(Cl)cc1 (centres undefined) | - | - | - | - | - | -
CCOC(=O)Nc1nnc(-c2ccc(OC)cc2)s1 | ? | 24 | - | - | - | -
COc1cccc(C(=O)Nc2cccc(NC(=O)c3ccccc3Cl)c2)c1 | . | - | . | . | . | -
Cc1ccc(SCc2nc(-c3ccncc3)no2)cc1 | ? | 20 | - | - | - | 66
CC(=O)c1cccc(N2C(=O)C3C4CCC(C4=C(C)C)C3C2=O)c1 (centres undefined) | ? | - | - | - | - | 24.9 | CHX counter-2=-
C=CCn1c(NCc2ccccc2OC)nc2ccccc21 | . | 17.5 | . | . | . | -
Cc1ccc(CNc2ccc(CNc3ncn[nH]3)cc2)cc1 | ? | 15 | - | . | . | -
Cc1cc(C)cc(NC(=O)CSc2nnc(-c3ccccc3)n2N)c1 | - | 14.3 | - | . | . | -
CSc1ncccc1C(=O)NCCN1Cc2ccccc2OC(c2ccccc2F)C1 (centres undefined) | . | . | . | - | - | .
Cc1c(C(=O)N2CCc3ccccc32)cnn1C | ? | - | ? | - | - | 49 | CHX counter-2=-
Cc1ccc(Nc2c(-c3ccccn3)nc3cccc(C)n23)cc1 | . | - | . | 12.6µM | - | -
CCOc1ccc(S(=O)(=O)Nc2ccc3c(c2)n(C)c(=O)n3C)cc1 | - | - | - | - | - | 91.7 | CHX counter-2=-
CCOC(=O)c1c(C)[nH]c(C)c1S(=O)(=O)NCC1CCN(Cc2cccc(F)c2)CC1 | . | - | . | . | . | -
Cc1c(C)n(CCCN(C)C)c2ncnc(NCc3ccccc3)c12 | ? | - | - | - | - | -
O=C(c1ccc(N2CCOCC2)nc1)N1CCOCC1 | - | - | - | - | - | 58 | CHX counter-2=-
Oc1ccc(/C=N/NC(=S)Nc2cccnc2)c(O)c1O | - | - | ? | - | - | -
O=C(Nc1ccc(/C=C/c2nc3ccccc3o2)cc1)c1ccc(F)cc1 | - | - | - | . | - | 36.7 | CHX counter-2=2.25µM
O=C(Nc1ccc(-c2nc3ccccc3[nH]2)cc1)c1c(F)c(F)c(F)c(F)c1F | - | - | - | - | - | -
CCc1cccc(NC(=O)CN(C)S(=O)(=O)c2cccc3nsnc23)c1 | - | - | - | . | . | -
Cc1cccc(S(=O)(=O)c2cn(Cc3ccccc3)c3cc(N4CCCCC4)c(F)cc3c2=O)c1 | . | . | - | - | - | .
Cc1cc(N2CCC(C)CC2)nc2cccc(O)c12 | - | - | . | - | ? | -
C=CCSc1nn2c(=O)c3ccccc3nc2s1 | - | 35 | ? | . | . | 48
CC(=O)c1ccc(NC(=O)c2cnn(-c3cccc(F)c3)c2-n2cccc2)cc1 | . | . | - | - | - | .
COc1ccc(C)cc1N1C(=N)/C(=C2/Nc3ccccc3S2)C(c2ccccc2)C1=O (centres undefined) | ? | - | - | - | - | 20.7 | CHX counter-2=-
SMILES | Marburg entry inh | CHX counter-1 | Lassa entry inh | VACV mCherry inh | Vaccinia Venus | Shiga toxin inh | others
O=C(Nc1ccc(-c2noc(-c3cccs3)n2)cc1)c1cccnc1 | ? | 27 | ? | . | - | 59
CC(C)C(NS(C)(=O)=O)c1nnc2n1CCN(Cc1ccc(Cl)cc1)CC2 (centres undefined) | . | . | . | - | - | .
Cc1ccc(NC(=O)Cn2c(-c3nonc3N)nc3ccccc32)c(Br)c1 | - | . | - | - | - | .
O=C(CSc1ncn[nH]1)Nc1nc(-c2ccccc2)cs1 | - | - | - | . | - | -
Cn1ncc(Cl)c1C(=O)Nc1ccc(Cl)cn1 | - | - | - | - | - | 45.0 | CHX counter-2=?
COc1ccc(C)cc1N(C(=O)COc1ccccc1)c1nc2ccccc2s1 | ? | - | - | - | - | -
O=C(c1cc(-c2cccc(O)c2)on1)N1CCCCCC1 | ? | 37 | ? | - | - | 112
N#C/C(=C\c1ccccn1)c1nc2ccccc2s1 | ? | 35 | - | ? | - | 57
COc1cc(CNC(C)c2ccccc2)cc(Br)c1OCc1ccc(F)cc1 (centres undefined) | 3.5µM | - | ? | ? | ? | .
CN1C(=O)Cc2cc(S(=O)(=O)NCc3ccccc3Cl)ccc21 | . | . | - | - | - | .
COc1ccc(C(=O)CC(=O)C(=O)Nc2ccc(C)cc2Cl)cc1 | ? | - | ? | - | - | 21.8 | CHX counter-2=-
COc1ccc(O)c(C(=O)N2CCC3(CC2)c2ccccc2[C@@H](NC(=O)c2ccccn2)[C@@H]3OC)c1 | . | . | . | - | - | .
O=C(CSCc1ccc(Cl)cc1)N1CCOCC1 | - | - | - | - | - | 66 | CHX counter-2=-
O=C(O)c1cc(S(=O)(=O)Nc2ccc(OCc3ccccc3)cc2)ccc1Br | - | - | - | ? | - | 40 | CHX counter-2=?
COc1ccc(NC(=O)CN2CCN(c3nc(-c4ccc(F)cc4)cs3)CC2)c(OC)c1 | - | - | - | - | - | 35.7 | CHX counter-2=-
CC1(C(=O)NS(=O)(=O)C2CC2)CCN(C(=O)c2c(F)cccc2F)C1 (centres undefined) | . | . | . | - | - | .
COc1cccc(Nc2ncnc3sccc23)c1 | - | 23.4 | ? | - | - | 129.5
Cc1nc2ccc(NC(=O)c3ccc(=O)[nH]c3)cc2s1 | - | - | - | - | - | -
CCOC(=O)C1=CNS(=O)(=O)NC1c1ccc(C)cc1 (centres undefined) | - | . | . | - | - | .
Cc1cc(C)c(N(Cc2ccccc2)S(=O)(=O)c2ccc(OCCNC(=O)c3cc4ccccc4o3)cc2)c(C(=O)NO)c1 | . | - | . | . | . | -
COc1ccc(CNC(=O)C(OC(=O)c2ccco2)c2ccccc2F)cc1 (centres undefined) | - | - | - | - | - | 40.1 | CHX counter-2=-
O=C(Nc1cc(S(=O)(=O)N2CCOCC2)ccc1OCC(F)(F)F)C1=COCCO1 | - | . | ? | - | - | .
S=c1[nH]cc2cnccn12 | . | . | . | - | - | .
CCn1c(C)nc2cc(C(=O)N/N=C/c3ccc(O)cc3)ccc21 | ? | - | ? | - | - | -
CCOc1ccc(OCc2cccc(C(=O)O)c2)cc1 | ? | 18 | ? | - | - | -
SMILES | Marburg entry inh | CHX counter-1 | Lassa entry inh | VACV mCherry inh | Vaccinia Venus | Shiga toxin inh | others
CSc1cccc(NC(=O)c2c(Cl)cnn2C)c1 | - | - | ? | - | - | 33.0 | CHX counter-2=?
O=C1[C@@H]2Cc3c([nH]c4ccccc34)C(c3cccc(Br)c3)N2C(=O)CN1C1CCN(Cc2ccccc2)CC1 (some centres undefined) | ? | 18 | ? | ? | ? | -
c1ccc2c(-c3nc(-c4ccncc4)no3)cccc2c1 | - | 21 | - | - | - | 63
COC(=O)c1ccc(Cc2ccc(C(=O)OC)o2)o1 | - | - | - | - | - | -
COc1ccc(/C(N)=N/OC(=O)c2ccc(Br)o2)cc1 | ? | - | - | - | - | 84
CC(c1ccco1)N(C(=O)c1cc(Cl)cc(Cl)c1)c1ccccn1 (centres undefined) | ? | - | - | - | - | 24.4 | CHX counter-2=-
CC(=O)c1c(C)[nH]c(C(=O)OCC(=O)Nc2ccc(Cl)cc2[N+](=O)[O-])c1C | 6.31µM | - | - | - | - | -
CNc1ccc(/C=C2\C=Cc3ccccc32)cc1OC | . | . | . | - | - | .
CC(=O)c1ccc(NC(=O)C2CC(=O)N(C(C)C)C2)cc1 (centres undefined) | - | - | - | - | - | -
COc1ccc(CC(=O)NC(C)c2nnc(SCC(=O)Nc3nc(C)cs3)n2C)cc1 (centres undefined) | - | - | - | . | . | 29.5 | CHX counter-2=-
O=C(OCCN1CCOCC1)c1ccccc1Cl | ? | . | - | - | - | .
